Only some compounds are listed: those with a hit (about 0.4% of all), similar ones and a draw of the others.
Cdc42 wt – modulators (inhibitors or activators) of GTP binding to human Cdc42 wildtype | P60953 | GST-Cdc42 beads, Bodipy-GTP binding, flow cytometry; actives lie on both sides | percent activity (GTP binding), % at 10 µM | actives 0.2% (n = 190,000);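 active = percent activity GTP binding at least 20 points away from the 100% baseline, either down as inhibitor or up as activator; inconclusive = compound flagged as likely green fluorescent from well-wide comparison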;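 also: median bead fluorescence of bound Bodipy-FL-GTP at 100 nM; 0% = excess unlabeled GTP control and 100% = no compound control; below 100% means less GTP binding so inhibitor and above means activator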
Target sequence (P60953 whole entry, looked up): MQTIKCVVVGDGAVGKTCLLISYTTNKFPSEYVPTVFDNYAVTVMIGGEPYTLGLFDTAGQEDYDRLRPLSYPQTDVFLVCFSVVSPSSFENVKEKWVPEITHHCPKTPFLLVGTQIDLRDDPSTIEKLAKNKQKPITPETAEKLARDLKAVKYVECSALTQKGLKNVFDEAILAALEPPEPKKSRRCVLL
Rac1 wt modul – human Rac1 wildtype GTP binding, inhibitors and activators; actives 0.27% (n = 190,000); GST-Rac1 beads, fluorescent GTP binding, flow cytometry; actives lie on both sides; 0 = cold GTP competed, 100 = untreated; GTP binding activity (% of control), % at 10 µM; P63000;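 active = GTP binding activity at least 20 points away from the 100% control level, either lower or higher; inconclusive = compound flagged as likely green fluorescent, judged across all proteins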
Rab2A wt mod – changes GTP binding to wildtype dog Rab2A, up or down. P61105. GST-Rab2 wt beads, Bodipy-GTP binding, flow cytometry. GTP binding activity, % at 10 µM. actives 0.19% (n = 190,000). AID 760;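 active = GTP binding activity at least 20 points away from 100%, either lowered or raised; inconclusive = signal likely due to the compound's own green fluorescence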;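 also: 0% = beads with excess unlabeled GTP and 100% = no-compound control corrected for plate trend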
Rac1 mut GTP – alters GTP binding to activated mutant human Rac1. AID 764. percent activity (GTP binding), % at 10 µM. actives 0.11% (n = 190,000). GST-Rac1 activated beads, fluorescent GTP binding, flow cytometry; actives lie on both sides; 100% means binding = to untreated wells. P63000;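 active = GTP binding at least 20 percentage points away from the 100% baseline, in either direction, so actives lie on both sides; inconclusive = Compound likely fluorescent itself, or too few beads counted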
Rab7 wt GTP bind – modulators of GTP binding to dog Rab7 wildtype GTPase; actives 0.055% (n = 190,000); GST-Rab7 beads, fluorescent GTP binding, flow cytometry; actives lie on both sides; untreated = 100%, excess cold GTP = 0%; AID 758; GTP binding activity (percent of control), % at 10 µM;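 active = fluorescent GTP binding to Rab7 beads changed by at least 20 points from the 100% baseline, either direction, mostly lower; inconclusive = compound itself probably fluorescent, or too few beads counted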;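 also: median green fluorescence of bound Bodipy-FL-GTP per Rab7 bead population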
HRas wt GTP – changes GTP binding to wildtype human HRas; GST-Ras wt beads, Bodipy-FL-GTP binding, flow cytometry; actives lie on both sides; GTP binding activity, % at 10 µM; actives 0.14% (n = 190,000);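 active = GTP binding activity at least 20% away from the 100% baseline, either lowered as inhibitor or raised as activator; inconclusive = flagged as likely green fluorescent, judged across all proteins in the well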;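 also: 0% = unlabeled GTP competition control and 100% = no-compound control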
Target sequence (P01112 whole entry, looked up): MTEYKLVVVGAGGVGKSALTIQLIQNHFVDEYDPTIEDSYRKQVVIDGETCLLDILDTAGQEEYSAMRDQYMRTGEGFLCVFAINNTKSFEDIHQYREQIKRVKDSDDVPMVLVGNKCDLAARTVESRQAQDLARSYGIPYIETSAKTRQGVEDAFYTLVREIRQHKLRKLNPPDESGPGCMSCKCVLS
* hit, by the source's call; ? = inconclusive; · = no result given; [ ] = another dose, or the depositor's remark.

SMILES	Cdc42 wt	Rac1 wt modul	Rab2A wt mod	Rac1 mut GTP	Rab7 wt GTP bind	HRas wt GTP
O=C(Oc1c(Br)cc(C(=S)N2CCOCC2)cc1Br)c1ccc(Cl)cc1	75*	80	78*	77*	88	80
COc1ccc(CN(CC2CCC(C(=O)O)CC2)C(=S)Nc2cccc(C)c2)cc1 (stereo not drawn)	97	94	96	93	94	95
COc1cccc(/C=N/Nc2ccc(C(=O)O)cc2)c1O	96	97	94	97	96	95
COc1ccc(Cn2c(O)c(/C=N/NC(=O)c3cccnc3)c3ccccc3c2=O)cc1	68*	60*	83	72*	96	87
CO/N=C/NC(=O)NOCc1ncc(C(F)(F)F)cc1Cl	118	123*[activator]	115	104	104	113
O=S(=O)(CC(CN1CCCCC1)N1CCCCC1)c1ccc2ccccc2c1 (stereo not drawn)	96	100	97	97	99	99
COc1ccc(/C=C2\SC(=S)NC2=O)cc1OS(=O)(=O)c1ccc(NC(C)=O)cc1	108	135*[activator]	108	110	118	111
c1csc(-c2nn3cnnc3c3ccccc23)c1	90	95	90	93	102	92
COc1cc(C(=O)Nc2cccc3ncccc23)cc(OC)c1OC	100	103	102	96	102	99
CCOc1ccccc1C(=O)Nc1cccc(-c2ccc3nncn3n2)c1	73*	73*	75*	88	92	78*
CCOc1cc(/C=C2\SC(=O)N=C2N)ccc1O	87	77*	80	89	90	86
COc1ccc(OCC(=O)Nc2nonc2NC(=O)COc2ccc(OC)cc2)cc1	84	79*	82	88	95	85
COc1ccc(CCn2c(C(C)C)nc3c(c(=O)c4ccccc4n3C)c2=O)cc1	99	91	77*	95	96	85
Cc1ccccc1C(=O)Nc1ccc2c(C#N)c3nc4ccccc4nc3n2c1	88	76*	76*	88	89	80
COc1cccc(/C=N/Nc2nn3cnnc3c3ccccc23)c1O	58*	70*	60*	70*	77*	59*
CC1(c2ccccc2Cl)NC(=O)N(CC(=O)NCc2ccco2)C1=O (stereo not drawn)	103	101	100	99	97	99
COc1cc2c(cc1OC)-c1cc(NC3CCCCCCC3)nc(=O)n1CC2	77*	89	80	88	91	77*
COc1cccc(NC(=O)CN2CCN(c3ccc(F)cc3)CC2)c1	96	95	97	95	98	97
O=C(CN1CCCCC1)N1CCCc2ccccc21	104	106	102	101	100	103
Cc1ccccc1NC(=O)c1cc2c(C)nc3ccccc3c2o1	88	84	88	90	92	90
Cc1ccc(-c2csc3nc4c5ccccc5c(NCCCN5CCOCC5)nn4c(=O)c23)cc1	57*	60*	59*	82	95	60*
CC1CC(C)CN(C(=O)C(NS(=O)(=O)c2ccc(Br)s2)c2ccccc2)C1 (stereo not drawn)	95	101	100	98	98	100
CCCCOC(=O)C(C)Sc1n[nH]c(=O)[nH]c1=O (stereo not drawn)	96	101	100	95	105	99
Clc1cccc2c1CCN(Cc1nc(-c3cnccn3)no1)C2	99	103	101	98	105	100
OCCC1CN(Cc2cnc(-c3cccc4ccccc34)nc2)CCN1C1CCCCC1 (stereo not drawn)	97	99	97	96	98	97
CS(=O)(=O)c1ccc(C(=O)OCC(=O)NC(=O)C2CCCCC2)cc1[N+](=O)[O-]	68*	89	82	71*	100	87
CN(C)S(=O)(=O)c1cccc(NC(=O)c2cc3c(=O)n4ccccc4nc3s2)c1	96	91	87	96	93	89
